# Source: PubChem BioAssay AID463212 (Sanford-Burnham Center for Chemical Genomics, 2010)
# Screen size: about 330,000 compounds; about 4,400 (1.3%) were called active. This excerpt belongs to a sample that is enriched for actives. Unmarked numbers belong to inactive results.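 How the source made its calls: active means growth inhibition of the mutant yeast at or above 50%; inactive means the rest.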
# Test: growth inhibition of tim23-1 ts yeast – luminescence, uHTS, primary screen (AID 463212);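 further: temperature-sensitive mutant grown at 25 °C; plate controls were DMSO-treated mutant yeast for no effect and medium wells lacking yeast for full effect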
# Conditions: S. cerevisiae tim23-1 growth, BacTiter-Glo luminescence, 24 h; at 20 µM; stronger effect = higher value
row,SMILES,inhibition
1,COC(=O)C1=C(c2ccc(Cl)c(C(F)(F)F)c2)C[C@@H]2CC[C@H]1N2C(=O)NC(C)C,21.8%
2,O=c1c2ccccc2nc(-c2ccco2)n1-c1ccc(Br)cn1,29%
3,COc1cccc(N2C(=O)NC(=O)/C(=C\c3ccc([N+](=O)[O-])s3)C2=O)c1,50.5% (active)
4,O=C1NC(=O)N(c2ccccc2)C(=O)/C1=C/c1ccc([N+](=O)[O-])s1,41.2%
5,O=c1c2ccccc2nc(-c2ccccc2)n1-c1ccccn1,14.3%
6,Cc1ccc(-c2nc3ccccc3c(=O)n2-c2ccc(Br)cn2)cc1,52.7% (active)
7,CCC(C)n1c(O)c(/C=N/Nc2nc3c(c(=O)n(C)c(=O)n3C)n2C)c(=O)[nH]c1=S (stereo not given),1.46%
8,Cc1cc2ccccn2c1C(C[N+](=O)[O-])c1c(F)cccc1Cl (stereo not given),69.2% (active)
9,COC(=O)C1=C(c2ccc(F)cc2OCc2ccccc2)C[C@@H]2CC[C@H]1N2C(=O)NCc1ccc(C(C)(C)C)cc1,19.7%
10,O=c1c2ccccc2nc(-c2ccc(Cl)cc2Cl)n1-c1ccncc1,35.9%
11,COP(=O)(OC)C(NC(=O)c1ccc(C)cc1)C(Cl)(Cl)Cl (stereo not given),-17.8%
12,CC(=O)N1CN2CN(C(C)=O)CC(C(=O)c3ccc(Br)cc3)(C2)C1,0.81%
13,COC(=O)C1=C(c2cc3ccccc3s2)C[C@@H]2CC[C@H]1N2C(=O)NCc1cccc2ccccc12,34.5%
14,COc1cccc(CN2CCCC(C(=O)c3ccccc3SC)C2)c1O (stereo not given),8.13%
15,COc1ccc(N2C(=O)/C(=C/c3ccco3)C(=O)NC2=S)cc1,11.6%
